# Test results as given in PubChem BioAssay AID950 (NMMLSC, 2007).
# Hit rate of the full screen: of about 190,000 compounds, about 120 (0.063%) were called active. No stated cut-off is given here; in the data, active means inhibition above about 40%; inconclusive means no clear call, values can overlap the other calls; inactive means below that. This excerpt belongs to a sample that is enriched for actives.
# Biological target: Apoptosis regulator Bcl-2 (Homo sapiens) (UniProt P10415)
# Test: Bcl-2 and Bim peptide interaction disruptors – biochemical, multiplexed, human Bcl-2 family, primary screen (AID 950);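 further: 0% = no compound wells with probe peptide and 100% = reference peptide inhibitor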
# Conditions: Bead-based flow cytometry, Bim peptide-Bcl-2 binding; at 10 µM; active compounds read high
# Chain of Apoptosis regulator Bcl-2 (Homo sapiens) (P10415 whole entry, looked up): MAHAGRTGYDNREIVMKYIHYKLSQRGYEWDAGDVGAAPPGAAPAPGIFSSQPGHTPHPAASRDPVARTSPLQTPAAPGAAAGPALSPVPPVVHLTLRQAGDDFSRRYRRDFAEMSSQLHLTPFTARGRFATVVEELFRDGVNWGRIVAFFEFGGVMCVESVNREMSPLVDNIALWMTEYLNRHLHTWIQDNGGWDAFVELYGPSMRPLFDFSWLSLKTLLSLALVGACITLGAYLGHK
row,SMILES,inhibition
1,N#CCC(=O)N/N=C/c1ccc(SCC(=O)Nc2ccccc2)o1,-1% (inactive)
2,COC(=O)c1cc(C)sc1NC(=O)CC1Nc2ccccc2NC1=O (configuration not stated),0% (inactive)
3,Cc1cccc(NC(=O)CN2C(=O)c3ccccc3C2=O)c1C,0% (inactive)
4,Cn1cc(Cl)c(C(=O)NNC(=S)Nc2cccc(Cl)c2)n1,0% (inactive)
5,Cc1nc2sc3c(c2c(=O)n1NC(=O)CCl)CCCC3,-3% (inactive)
6,COc1ccc(NC(=S)Nc2ccc(S(N)(=O)=O)cc2)c(C)c1,-4% (inactive)
7,CCOc1ccc(NC(=O)c2ccc(CSc3nnnn3C)cc2)cc1,-9% (inactive)
8,CC(CC(=O)C1C(C)C=CCC1(C)C)NNC(N)=O (configuration not stated),-3% (inactive)
9,CC(C)=CCN1CCN(Cc2ccc(Oc3ncccn3)cc2)CC1CCO (configuration not stated),1% (inactive)
10,CCCCN(C(=O)COc1ccc(NC(C)=O)cc1)C1CCS(=O)(=O)C1 (configuration not stated),-3% (inactive)
11,CCC(=O)Nc1ccc(C(=O)N2CCN(C(=O)c3ccco3)CC2)cc1,3% (inactive)
12,C=CCc1ccccc1OCC(=O)N/N=C/c1ccccc1OCC,-4% (inactive)
13,Cc1ccc(NC(=S)NC(=O)/C=C/c2ccc(Cl)cc2)cc1,-10% (inactive)
14,CCOC(=O)c1[nH]cnc1C(=O)Nc1ccccc1C,1% (inactive)
15,Cc1cccc(-c2nc3ccccc3c(=O)n2NC(=O)Cc2ccc(Cl)cc2)c1,-11% (inactive)
16,O=C(CNCc1ccco1)Nc1cc(S(=O)(=O)N2CCOCC2)ccc1N1CCCC1,-2% (inactive)
17,CC(NC(=S)Nc1ccccc1)C1COc2ccccc2O1 (configuration not stated),-6% (inactive)
18,S=C(NCc1ccco1)Nc1ccc2c(c1)OCCO2,-1% (inactive)
19,O=C(NNS(=O)(=O)c1ccc(F)cc1)c1cnccn1,0% (inactive)
20,O=c1cnnc(Nc2ccccc2)[nH]1,-1% (inactive)
21,Cc1cccc(Nc2nc3c(S(=O)(=O)c4ccccc4)nnn3c3ccccc23)c1C,0% (inactive)
22,CN(c1ccccc1)c1nc(N)c([N+](=O)[O-])c(NCc2ccco2)n1,-2% (inactive)
23,COc1cc(OC)c(C(=O)OC(C)C(=O)Nc2cc(C(F)(F)F)ccc2Cl)cc1OC (configuration not stated),-3% (inactive)
24,CC(=O)c1ccc(NC(=O)C(C)N(C)CC(=O)Nc2ccccc2Cl)cc1 (configuration not stated),1% (inactive)
25,CCc1ccc(NC(=O)Cn2nc(C)c([N+](=O)[O-])c2C)cc1,-2% (inactive)

row,SMILES,inhibition
1,COCCn1c(C)cc(C(=O)COC(=O)/C=C/c2cccc(OC)c2)c1C,-5% (inactive)
2,c1ccc(Cc2cc[n+](Cc3ccccc3)cc2)cc1,0% (inactive)
3,CCC(=O)Nc1ccc(Nc2nc(Cl)nc(Nc3ccc(NC(=O)CC)cc3)n2)cc1,0% (inactive)
4,C/C(=N\NC(=S)NC(C)C)c1ccc(C(C)(C)C)cc1,-4% (inactive)
5,O=C(CSc1ccc(-c2ccc(F)cc2)nn1)Nc1ccc2c(c1)OCCO2,-6% (inactive)
6,COCCC(=O)Nc1ccc2c(c1)CN(C(=O)CCOC)CC2,-4% (inactive)
7,Cn1cc(CCC(=O)N2CCCC(C(=O)c3ccc(C(C)(C)C)cc3)C2)cn1 (configuration not stated),-5% (inactive)
8,CC(C)(CNC(=O)c1ccc(Cl)c(S(=O)(=O)N2CCc3ccccc3C2)c1)N1CCOCC1,0% (inactive)
9,O=C(c1ccc(Br)o1)N(c1ccccn1)C1CCCCC1,-16% (inactive)
10,COc1ccc(N2CCN(C(=S)Nc3ccc(S(N)(=O)=O)cc3)CC2)cc1,-3% (inactive)
11,CCN(CC)CCOC(=O)c1ccc(NC(=O)CNC(=O)c2ccccc2)cc1,-4% (inactive)
12,CSCc1cc(N(C)C)nc(SCc2ccc(Cl)cc2Cl)n1,76% (active)
13,NS(=O)(=O)c1ccc(NC(=O)COC(=O)C2(c3ccc(F)cc3)CCCC2)cc1,-9% (inactive)
14,CCOC(=O)CCNC(=O)N1CCCC(C(=O)c2ccccc2SC)C1 (configuration not stated),2% (inactive)
15,CCO[C@@H]1OC(C(=O)NCc2nc3ccccc3[nH]2)=C[C@H](C2CCCCC2)[C@H]1CCCO,-2% (inactive)
16,C=C1C2C[C@H](O)C(C)(C)[C@@]2(O)[C@H](O)C[C@]23C[C@@](C)(O)[C@H](CC[C@H]12)[C@H]3O (some centres not stated),0% (inactive)
17,COc1ccc(Br)cc1CN(C)CC(=O)Nc1cc([N+](=O)[O-])ccc1OC,-9% (inactive)
18,CCOC(=O)C1CCN(C(=O)C2(NC(=O)Nc3cccc(F)c3)CCCCC2)CC1,-2% (inactive)
19,Cc1ccc(/C=N/NC(=O)CNC(=O)COc2ccccc2)o1,-10% (inactive)
20,O=C(NCc1ccccc1)C1=C[C@@H](C2CCCCC2)C[C@@H](OCc2ccc(CO)cc2)O1,-1% (inactive)
21,Cc1cc(Cl)c(S(=O)(=O)NCCC(=O)O)cc1OCC(N)=O,-7% (inactive)
22,COCCCNC(NC(=O)c1ccc(OC)cc1)C(Cl)(Cl)Cl (configuration not stated),0% (inactive)
23,Cc1cc(C)cc(C(=O)N2CCN=C2SCc2ccc([N+](=O)[O-])cc2)c1,-3% (inactive)
24,O=C(CCC(=O)N1CCCC1)Nc1ccc([N+](=O)[O-])cc1,-2% (inactive)
25,O=S(=O)(c1ccccc1)c1nc(-c2ccccc2F)oc1NCc1cccnc1,2% (inactive)

row,SMILES,inhibition
1,O=C1CCCC2=C1C(c1cccs1)CC(=O)N2c1ccc(F)cc1 (configuration not stated),4% (inactive)
2,COc1cccc(NC(=O)CN(C)CC(=O)Nc2ccc3c(c2)CCC3)c1,0% (inactive)
3,O=C(/C=C/c1ccccc1Cl)Nc1ccc(S(=O)(=O)Nc2ncccn2)cc1,-1% (inactive)
4,CC(=O)Nc1ccc(S(=O)(=O)NC2(C(F)(F)F)C(=O)Nc3c2c(=O)[nH]c(=O)n3Cc2ccccc2)cc1 (configuration not stated),-4% (inactive)
5,CSCc1cc(N2CCOCC2)nc(SCc2ccc(Cl)cc2Cl)n1,-12% (inactive)
6,CCOC(=O)C(C)n1nc(-c2ccccc2)c2ccccc2c1=O (configuration not stated),-1% (inactive)
7,COCCCNCCOCCOc1ccc(Cl)cc1Br,1% (inactive)
8,Fc1cccc(CSc2nnc3ccc(-c4ccncc4)nn23)c1,3% (inactive)
9,Cc1nnc(N/N=C/C2CC=CCC2)[nH]c1=O (configuration not stated),2% (inactive)
10,C=CS(=O)c1sc(Cl)c(N2CCOCC2)c1[N+](=O)[O-] (configuration not stated),14% (inactive)
11,Cc1cccc(/C(N)=N/OC(=O)c2ccccc2Cl)c1,-7% (inactive)
12,COc1ccc(C(=O)C2CCCN(Cc3cccn3-c3ccccn3)C2)c(C)c1 (configuration not stated),0% (inactive)
13,O=C(NCC1CCCO1)/C(=C/c1ccc(Cl)cc1)NC(=O)c1ccccc1 (configuration not stated),-5% (inactive)
14,COc1ccc(CN2CN(C3CCCC3)CSC2=S)cc1,-4% (inactive)
15,O=C(Oc1c(-c2ccco2)oc2ccccc2c1=O)c1cccnc1,-4% (inactive)
16,Cc1ccc(NC(=O)Nc2cccc(C(F)(F)F)c2)nc1,0% (inactive)
17,COCCN(C(=S)Nc1ccccc1OC)C1CCN(C(C)C)CC1,-1% (inactive)
18,Cc1ccc(S(=O)(=O)NC2(C(F)(F)F)NC(=O)N(CCc3ccccc3)C2=O)cc1 (configuration not stated),-1% (inactive)
19,COC(=O)c1c(NC(=O)CCCC(=O)O)sc2c1CCCCC2,-3% (inactive)
20,CCOc1ccc(NC(=O)CC2C(=O)N(c3ccccc3)C(=O)N2CCOC)cc1 (configuration not stated),1% (inactive)
21,O=C(c1ccc(N2CCOCC2)c([N+](=O)[O-])c1)N1CCN(S(=O)(=O)c2cccs2)CC1,0% (inactive)
22,CCCN(CCC)c1ccc(C(O)c2nnc(-c3ccccc3)o2)cc1 (configuration not stated),-5% (inactive)
23,CCCC1(C(=O)OC)NC(c2ccco2)C2C(=O)N(C)C(=O)C21 (configuration not stated),-2% (inactive)
24,CC1(C)OC(=O)C(=CSc2ccc(C(C)(C)C)cc2)C(=O)O1,-3% (inactive)
25,COc1cccc(NC(=O)COC(=O)CCOc2ccccc2OC)c1,-2% (inactive)

row,SMILES,inhibition
1,CSc1ccc(/C=N/NC(=O)c2cccc(Cl)c2)cc1,-7% (inactive)
2,O=C(CSc1ccc(C(F)(F)F)cc1[N+](=O)[O-])NCCOc1ccccc1,-7% (inactive)
3,CCOc1ccc(NC(=S)N2CCCCCC2)cc1,-6% (inactive)
4,COc1ccc(NC(=S)NCc2cccs2)c(OC)c1,-4% (inactive)
5,COc1cc2nc(CN(C)Cc3ccc(F)cc3)[nH]c(=O)c2cc1OC,14% (inactive)
6,COC(=O)Cc1ccc(OCC(=O)Nc2ccc(OC(F)(F)F)cc2)cc1,-5% (inactive)
7,CCN(CC)c1ccc2c(Nc3ccccc3)c(C=O)c(=O)oc2c1,-4% (inactive)
8,O=C(O)CS/C(=C\c1ccc(F)cc1)c1nc2ccccc2s1,7% (inactive)
9,O=C(COC(=O)Cn1cnc2ccccc21)Nc1cccc2c1C(=O)c1ccccc1C2=O,-1% (inactive)
10,CN1CCN(CC(=O)Nc2cccc([N+](=O)[O-])c2)CC1,-1% (inactive)
11,CN1C(=O)/C(=C\c2cc(Br)cs2)c2ccccc21,-2% (inactive)
12,O=[N+]([O-])/C(N=Nc1ccccc1)=N\Nc1ccccc1,-1% (inactive)
13,Cc1cccc(-n2c(SCC(N)=O)nc3c(c2=O)C2(CCCCC2)Cc2ccccc2-3)c1,1% (inactive)
14,CCOc1ccccc1/C=N/NC(=O)CNC(=O)COc1ccccc1,79% (active)
15,COc1ccc(C(CCN(Cc2ccc(OC)c(OC)c2)C(=O)CCl)c2ccccc2)cc1 (configuration not stated),-6% (inactive)
16,C#CCOCCOCCOCCNc1nc(N2CCN(C(=O)[C@H](C(C)C)n3cc(CCO)nn3)CC2)nc(N2CCN(C(=O)[C@H](C(C)C)n3cc(CCO)nn3)CC2)n1,-3% (inactive)
17,COc1ccc(N2CCN(C(=O)C3CCN(S(=O)(=O)c4ccc(C)cc4)CC3)CC2)cc1,2% (inactive)
18,O=C(COc1ccc(Cl)cc1)NCc1nnc(SCC(=O)NCC2CCCO2)o1 (configuration not stated),-2% (inactive)
19,CCOCCCn1c(NN)nc2ccccc2c1=O,-5% (inactive)
20,Nc1nc(SCC(=O)N2CCN(S(=O)(=O)c3ccc(Cl)cc3)CC2)n[nH]1,-1% (inactive)
21,Cc1ccc(C(=O)N2CC(=O)Nc3ccccc32)o1,-6% (inactive)
22,CC1(C)C(c2cccs2)=[N+]([O-])C2(CCCCC2=O)N1O (configuration not stated),-5% (inactive)
